Records with an inconclusive call do not appear. Activity calls are given as the source filed them. Rule for the calls: active = hit-call score of the fitted dose curve at least 0.9, where 1 is the maximum; inconclusive = response in the unintended direction; inactive = score below 0.9.

The target in this experiment is Estrogen-related receptor gamma (Homo sapiens) (UniProt P62508). As to the kind of experiment: ATG_ERRg_TRANS: Attagene TRANS-FACTORIAL HepG2 Assay for human Estrogen-Related Receptor gamma (ERRg) (AID 2282977).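 Note: hits increase reporter signal over DMSO so potencies reflect activators.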 The note with it: HepG2 Attagene TRANS reporter, ERRg transactivation. How it is done: ATG_TRANS is a cell-based, multiplexed-readout assay that uses HepG2, a human liver cell line, with measurements taken at 24 hours after chemical dosing in a 24-well plate.ATG_ERRg_TRANS is one of 30 assay component(s) measured or calculated from the ATG_TRANS assay. It is designed to make measurements of mRNA induction, a form of inducible reporter, as detected with fluorescence intensity signals by Reverse transcription polymerase chain reaction (RT-PCR) and Capillary electrophoresis technology.Data from the assay component ATG_ERRg_TRANS was analyzed into 1 assay endpoint. This assay endpoint, ATG_ERRg_TRANS, was analyzed in the positive analysis fitting direction relative to DMSO as the negative control and baseline of activity. Using a type of inducible reporter, measures of mRNA for gain-of-signal activity can be used to understand the reporter gene at the transcription factor-level as they relate to the gene ESRRG. Furthermore, this assay endpoint can be referred to as a primary readout, because this assay has produced multiple assay endpoints where this one serves a reporter gene function. To generalize the intended target to other relatable targets, this assay endpoint is annotated to the nuclear receptor intended target family, where the subfamily is steroidal.
Chain of Estrogen-related receptor gamma (Homo sapiens) (P62508 whole entry, looked up): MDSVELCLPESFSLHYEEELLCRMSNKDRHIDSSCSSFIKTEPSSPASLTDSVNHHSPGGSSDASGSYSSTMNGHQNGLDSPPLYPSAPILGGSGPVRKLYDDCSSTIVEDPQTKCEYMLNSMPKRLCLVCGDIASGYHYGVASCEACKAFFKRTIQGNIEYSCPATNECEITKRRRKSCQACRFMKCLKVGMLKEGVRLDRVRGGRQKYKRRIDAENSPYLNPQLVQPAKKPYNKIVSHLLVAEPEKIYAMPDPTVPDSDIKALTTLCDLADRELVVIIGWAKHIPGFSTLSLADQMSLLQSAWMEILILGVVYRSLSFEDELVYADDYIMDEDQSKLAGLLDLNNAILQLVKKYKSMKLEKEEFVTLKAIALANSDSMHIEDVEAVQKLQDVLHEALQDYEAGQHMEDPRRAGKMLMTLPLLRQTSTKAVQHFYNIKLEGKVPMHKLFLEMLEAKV
Human liver HepG2 cells are transiently transfected with multiple reporter transcription units (MRTUs) in 6-well plates using FuGene 6 reagent (Roche; 3 ml FuGene/1 mg DNA). The MRTU constructs are regulated by a cis-regulating element (promoter). […] A major difference between the CIS and TRANS system is that in CIS activities of endogenous TFs are measured, whereas the TRANS assay evaluates changes in activities of exogenous, chimeric NR-Gal4 proteins. […] At the end of 24 hour incubation, total RNA was isolated using TriZol reagent (Invitrogen). The isolated RNA is then reverse-transcribed using oligo(dT) primer and Mo-MLV reverse transcriptase (Invitrogen) with DNAse I (Ambion) treatment for 30 min. The one-tenth of the produced cDNA was amplified by PCR using Taq DNA polymerase (Invitrogen) and two reporter sequence-specific primers. The PCR products were fluorescently labeled by primer extension with 6-arboxyfluorescein (6-FAM) 5'-labeled reporter sequence-specific primer (2 min at 95 C, 20 s at 68 C and 10 min at 72 C) and these products were digested with 5U of HpaI (New England Biolabs) for 2h at 37 C. The fragments were purified using Qiaquick PCR columns (Qiagen), analyzed on an ABI 3130xL genetic analyzer (Applied Biosystems) with peak positions identified by using a set of X-rhodamine (ROX)-labeled MapMarker1000 molecular weight standards (BioVentures). The raw capillary electrophoresis data was processed using Attagraph software (Attagene).
As for `CC(C)c1nnc2ccc(-c3ocnc3-c3cc(F)ccc3F)cn12`, the compound was classed as inactive.
Regarding `NNC(=O)c1ccncc1`, the compound was called inactive.
For `OCCC(F)(F)C(F)(F)C(F)(F)C(F)(F)F`, the result was inactive.
Turning to `C[Si](C)(C)C(F)(F)C(F)(F)C(F)(F)F`, the compound was classed as inactive.
Take `OC[C@H]1O[C@@](CO)(O[C@H]2O[C@H](CO)[C@@H](O)[C@H](O)[C@H]2O)[C@@H](O)[C@@H]1O`: the outcome was inactive.
For `O=S(=O)(O)c1ccc(N=Nc2c(O)ccc3cc(S(=O)(=O)O)ccc23)cc1`, the outcome was inactive.
Regarding `OCc1c[nH]c2ccccc12`, the outcome was inactive.
For `O=C(Cl)C(F)(F)C(F)(F)C(F)(F)C(=O)Cl`, the call was inactive.
For `FC(F)(F)C(F)(F)C(F)(F)C(F)(F)C(F)(F)C(F)(F)I`, the outcome was inactive.
Take `OCCNCCO`: the compound was classed as inactive.
On to `CC(C)C(=O)Nc1ccc([N+](=O)[O-])c(C(F)(F)F)c1`, for which the call was inactive.
With `C[C@@H](Oc1ccc(CNC(=O)c2cccnc2Oc2ccc3c(c2)OCO3)c(F)c1)C(=O)O`, the compound was classed as inactive.
As for `Cc1nccn1-c1ccc(Sc2cccc(C3(C(N)=O)CCOCC3)c2)cc1`, the call was inactive.
`CCOc1ccc2[nH]cc(C(=O)NCc3ccccc3)c(=O)c2n1`: the compound was classed as inactive.
Consider `FC(F)=C(F)C(F)(F)C(F)(F)C(F)(F)C(F)(F)C(F)(F)C(F)(F)F`, for which the call was inactive.
Turning to `O=C(NO)C1(NS(=O)(=O)c2ccc(Oc3ccc(F)cc3)cc2)CCOCC1`, the compound was classed as inactive.
Regarding `OC(O)(C(F)C(O)(O)C(F)(F)F)C(F)(F)F`, the outcome was inactive.
For `OCc1ccccc1` the value was “inactive”; for `Cc1cccc(O)c1C`, “inactive”; for `S=P(N1CC1)(N1CC1)N1CC1`, “inactive”.
For the compound `Cc1nc(-c2ccccn2)ncc1C(=O)Nn1cc(C)c2cc(F)ccc21`, the call was inactive.
Next, `FC(F)(F)COC(OCC(F)(F)F)OCC(F)(F)F`: “inactive”; `FC(F)C(F)(F)COCC1CO1` (stereo not drawn): “inactive”; `c1ccc2cc3ccccc3cc2c1`: “inactive”.
Regarding `OC(Cn1cncn1)(Cn1cncn1)c1ccc(F)cc1F`, the compound was called inactive.
Consider `CCCOc1ccc(S(=O)(=O)N2CCN(CC)CC2)cc1-c1nc2c(CC)n(Cc3ccccn3)nc2c(=O)[nH]1`, for which the outcome was inactive.
Next, `O=c1[nH]cnc2c1ncn2[C@H]1CC[C@@H](CO)O1`: “inactive”.
For `O=S(=O)(O)CCC(F)(F)C(F)(F)C(F)(F)C(F)(F)C(F)(F)C(F)(F)F` the value was “inactive”.

The values above are taken from PubChem BioAssay (EPA / NIEHS).
